Experimental data published in ChEMBL document CHEMBL1157539, “Thousands of chemical starting points for antimalarial lead identification” (Nature, 2010).

The molecules below were run on Plasmodium falciparum (assay: GSK_TCMDC: Inhibition of Plasmodium falciparum 3D7 in whole red blood cells, using parasite LDH activity as an index of growth. Test compounds present at 2uM).
Assay type: functional

How did the Inhibition turn out when `Cc1cnc2ccc(NS(=O)(=O)c3sc4ccc(Cl)cc4c3C)cc2c1N1CCNCC1.Cl` was run?
Its Inhibition is 99%.

For `COc1ccc(Nc2cc(C)nc(Nc3ccc(NC(C)=O)cc3)n2)cc1`, which Inhibition is on record?
The Inhibition was 98%.

`CN1CCC(C(=O)Nc2cccc(-c3ccc(-c4nc5cc(F)ccc5[nH]4)cc3)c2)CC1` was tested. Which Inhibition did it give?
The Inhibition was 100%.

`Cc1cc2c(cc1C(F)(F)F)N(C(=O)Nc1ccc(OCCN(C)C)c(C(F)(F)F)c1)CC2.Cl` was tested. Which Inhibition did it give?
The Inhibition was 93%.

For `Cc1cc(=O)[nH]c(-n2nc(C)cc2NC(=O)C2(c3ccc(Cl)cc3)CCCC2)n1`, which Inhibition is on record?
Its Inhibition is 96%.

`Nc1cccc(CNCc2ccc(-c3ccc(-c4nc5cc(C(F)(F)F)ccc5[nH]4)s3)cc2)c1.O=C(O)C(F)(F)F` was tested. Which Inhibition did it give?
The Inhibition was 100%.

Which Inhibition does the source give for `Cc1ccc2nc(-c3ccc(C(=O)NCc4ccc(Cl)c(Cl)c4)cc3)[nH]c2c1C` here?
The Inhibition was 96%.

How did the Inhibition turn out when `Cc1cccc2nc(-c3ccc(-c4ccc(CN5CCCC(N)C5)cc4)cc3)[nH]c12.O=C(O)C(F)(F)F` (stereo not given) was run?
Its Inhibition is 99%.

How did the Inhibition turn out when `Cc1nc(-c2nc(NCCc3cnccn3)ncc2-c2ccsc2)sc1C` was run?
Its Inhibition is 98%.

`Cn1cnc2c(Nc3ccncc3)nc(-c3ccc4ccccc4c3)nc21` was tested. Which Inhibition did it give?
Its Inhibition is 96%.

How did the Inhibition turn out when `O=C(Nc1ccc2c(c1)OCCO2)c1cc(-c2cccnc2)nc2ccc(Cl)cc12` was run?
Its Inhibition is 95%.

How did the Inhibition turn out when `CNc1ccc(CNCc2cccc(-c3ccc(-c4nc5ccccc5[nH]4)s3)c2)cc1.O=C(O)C(F)(F)F` was run?
The Inhibition was 100%.

How did the Inhibition turn out when `CC(C)=CCc1c(-c2ccc(O)cc2O)oc2c3c(cc(O)c2c1=O)OC(C)(C)C=C3` [MORUSIN] was run?
The Inhibition was 89%.

With `O=C(/C=C/c1ccc(Cl)c(Cl)c1)NCCCCCN1CCC(c2c[nH]c3ccc(O)cc23)CC1` as the molecule, how does the Inhibition read?
The Inhibition was 100%.

`CCCNCc1ccc(-c2ccc(CN(Cc3cnc(C)cn3)C(=O)CC#N)cc2)nc1.O=C(O)C(F)(F)F` was tested. Which Inhibition did it give?
The Inhibition was 92%.

How did the Inhibition turn out when `Cc1cc(N[C@@H](Cc2ccccc2)C(=O)NCCOc2ccccc2)nc(NCCOc2ccccc2)n1.O=C(O)C(F)(F)F` was run?
The Inhibition was 98%.

For `COC(=O)c1c(C#N)c(OC)cc(O)c1CSC[C@H](Nc1nc(-c2ccc([N+](=O)[O-])cc2)cs1)C(=O)NCCN1CCCCC1`, which Inhibition is on record?
Its Inhibition is 85%.

For `Cc1ccc(C(=O)Cn2nc(-c3ccc(C)c(S(=O)(=O)N4CCCCC4)c3)ccc2=O)cc1`, which Inhibition is on record?
Its Inhibition is 99%.

`COc1ccc(CCNCCCCCCNCCc2cccc([N+](=O)[O-])c2)cc1OC.Cl` was tested. Which Inhibition did it give?
The Inhibition was 93%.

Which Inhibition does the source give for `CCCCCCN1CCC(NCc2cccc(-n3ccnc3)c2)CC1.O=C(O)C(F)(F)F` here?
The Inhibition was 100%.

`Cc1nc(NCc2ccccc2)cc(NCC(O)c2ccc(O)cc2)n1` (stereo not given) was tested. Which Inhibition did it give?
Its Inhibition is 85%.

`Br.CCCc1cc(C(C)=O)ccc1OCCCON1C(=N)N=C(N)NC1(C)C` was tested. Which Inhibition did it give?
Its Inhibition is 96%.

For `CC1(C)N=C(N)N=C(N)N1c1ccc2ccccc2c1.Cl`, which Inhibition is on record?
Its Inhibition is 95%.

Which Inhibition does the source give for `COCCCn1c(=N)c(C(=O)NCCc2ccc(OC)cc2)cc2c(=O)n3cccc(C)c3nc21` here?
The Inhibition was 95%.

Which Inhibition does the source give for `CNC(=O)c1cncc(/C=C/c2ccccc2S(N)(=O)=O)c1` here?
The Inhibition was 100%.

With `Cc1c(Cn2ncc(N3CC(C)NC(C)C3)c(Cl)c2=O)cccc1NC(=O)Nc1ccc(-c2ccccc2)cc1.O=C(O)C(F)(F)F` (stereo not given) as the molecule, how does the Inhibition read?
Its Inhibition is 97%.

For `COc1ccc(-c2nc(NC(=O)Cc3ccc4c(c3)OCCO4)sc2C)cc1`, which Inhibition is on record?
The Inhibition was 100%.

For `CCC(CC)N1CCN(CC(=O)Nc2ccc([N+](=O)[O-])cc2C(=O)Nc2cccc(OC)c2)CC1`, which Inhibition is on record?
Its Inhibition is 100%.

Which Inhibition does the source give for `Cc1cc(=NN=Cc2ccccc2Cl)c2ccc(F)cc2[nH]1` here?
The Inhibition was 100%.

Which Inhibition does the source give for `COc1ccc2nccc([C@@H](O)CN3CCC(NCCOc4cccc(C(F)(F)F)c4)CC3)c2c1.O=C(O)C(=O)O` here?
Its Inhibition is 100%.

How did the Inhibition turn out when `CCCCCCCOc1ccc(NC(=O)Nc2ccc(Cn3ncc(N4CCCNCC4)c(Cl)c3=O)cc2)cc1.O=C(O)C(F)(F)F` was run?
The Inhibition was 87%.

`COc1ccc2nccc([C@@H](O)CN3CCC(NCCc4c[nH]c5ccccc45)CC3)c2c1.O=C(O)C(=O)O` was tested. Which Inhibition did it give?
The Inhibition was 98%.

For `Cn1nc(C(F)(F)F)c(-c2ccc(F)cc2)c1NC(=O)Nc1ccccc1`, which Inhibition is on record?
The Inhibition was 100%.

`Clc1cc(Nc2ncnc3sc(C#Cc4ncc[nH]4)cc23)ccc1OCc1ccccn1` was tested. Which Inhibition did it give?
The Inhibition was 100%.

Which Inhibition does the source give for `CN1CCC[C@H]1COc1ccc(CN2CC[C@H](NC(=O)c3ccc(Cl)c(Cl)c3)C2)c2ccccc12.O=C(O)C(F)(F)F` here?
Its Inhibition is 100%.

How did the Inhibition turn out when `CCCC(=O)NC(c1cccs1)c1cc(Cl)c2cccnc2c1O` (stereo not given) was run?
Its Inhibition is 87%.

Which Inhibition does the source give for `COc1ccc(CC(=O)NC(CCCN2CCC(c3ccccc3)CC2)c2ccc(Cl)c(Cl)c2)cc1OC` (stereo not given) here?
Its Inhibition is 82%.

`Cc1cc(N(C)C)nc(Nc2ccc(NS(=O)(=O)c3ccccc3)cc2)n1` was tested. Which Inhibition did it give?
The Inhibition was 92%.

Which Inhibition does the source give for `CCC(C)NC(=O)CN1CN(c2ccccc2)C2(CCN(C(=O)c3ccc(-c4ccccc4)cc3)CC2)C1=O` (stereo not given) here?
Its Inhibition is 100%.

With `Cl.N[C@@H](CCNCc1ccc(-c2cccnc2)cc1)Cc1ccc(F)c(F)c1` as the molecule, how does the Inhibition read?
The Inhibition was 98%.
